Bioassay records (PubChem)
A selection: hits, their analogues and other compounds. The true share with any hit is near 11%.
NS1 inh – blocks influenza NS1 protein function; Potency, µM (highest dose often 46.1 µM); 270,000 tested, 0.4% active; AID 2326; calls by dose curve; further: actives are rising curves; nearly all actives have a fitted effect of over 50% in size
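In this qHTS, NS1 from influenza A is expressed in budding yeast, where it slows growth. Cells are switched from glucose to 2% galactose medium (pH 6.0, -URA), treated with compound, and growth recovery is read at OD600.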
Pf growth 48h – inhibits P. falciparum growth in the first generation, 48 h; 310,000 tested, 5.9% active; AID 504832; P. falciparum luciferase growth in erythrocytes, 48 h; Potency, µM (top dose mostly 28.7 µM), hits mostly inhibitors
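Erythrocytes infected with P. falciparum carrying an integrated firefly luciferase reporter (2% hematocrit, 0.1% parasitemia final) were exposed to compounds in RPMI 1640 with 0.5% Albumax at 37 C, 5% CO2. Growth inhibition was scored as reduced luminescence.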
HCV inh – inhibitors of hepatitis C virus infection | Huh7.5.1 HCVcc-Cre infection, luciferase reporter, 44 h | Potency, µM (highest dose often 41.8 µM), usual class: inhibitors | 340,000 tested, 3.4% active
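Infectious HCVcc-Cre (~0.5 moi) was added to cells just after compound, with cells seeded 4 h earlier at 1,000 per well. Luciferase activity after 44 h culture reported infection; substrate was incubated 15 min at room temperature before reading.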
VACV mCherry inh – vaccinia inhibition (mCherry reporter); 310,000 tested, 0.63% active; Potency, µM (titrated, usually from 36.5 µM), hits mostly inhibitors; Vaccinia virus mCherry reporter infection, fluorescence; calls by dose curve; tested in A549 cells; further: nearly all actives have a fitted effect of over 35% in size
Pf growth 96h – P. falciparum growth inhibition at 96 hour, primary screen for plastid delayed-death inhibitors; P. falciparum luciferase reporter growth, 96 h; Potency, µM (highest dose often 28.7 µM), most hits filed as inhibitors; 320,000 tested, 6.9% active
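Compounds incubated with erythrocytes infected by luciferase-expressing P. falciparum (2% hematocrit, 0.05% parasitemia final) for 96 hours, 37 C in 5% CO2. Growth inhibition scored as decreased luciferase luminescence.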
Vaccinia Venus – inhibitors of vaccinia virus (Venus reporter); Vaccinia virus Venus reporter expression, fluorescence; Potency, µM (titrated, usually from 36.5 µM), usual class: inhibitors; 330,000 tested, 0.46% active; AID 720580; calls by dose curve; tested in A549 cells; further: nearly all actives have a fitted effect of over 30% in size
Hits are given with their value; – = inactive; ? = inconclusive; · = no result given; [ ] = remark or other dose. Unless noted, the call rests on the fitted dose curve; in most records, active means well fitted inhibition curve with a large enough effect; inconclusive means small, poorly fitted or top-dose-only effect, or another doubt; inactive means no such curve, though single readings can be large or run the other way.

SMILES | NS1 inh | Pf growth 48h | HCV inh | VACV mCherry inh | Pf growth 96h | Vaccinia Venus
Cc1ccc(-c2csc(NC(=O)C[n+]3cc(-c4ccccc4)n4c3CCC4)n2)cc1 | – | ? | 2µM | – | ? | ?
COc1cccc(/C=N/Nc2snc(SC)c2C#N)c1O | – | – | ? | 10µM | – | 7.9µM
OC(C#CCN1CCCC1)(c1ccccc1)c1ccccc1 | – | ? | · | – | 9.5µM | –
CCOC(=O)c1c(CN2CCN(c3ccccc3)CC2)oc2cc(Br)c(O)cc12 | – | 1.7µM | ? | · | ? | ·
Nc1cc(=O)[nH]c(=O)n1Cc1ccccc1 | – | – | – | – | – | –
Cc1nc(N2CCN(C(=O)COc3ccccc3)CC2)c2c(C)c(C)sc2n1 | – | – | 12.6µM | ? | – | ?
Cc1cc(C(=O)CSc2nnc(Cc3ccccc3)o2)c(C)n1Cc1ccc2c(c1)OCO2 | – | 9.3µM | ? | · | ? | ·
O=C1C(=O)N(CCCc2ccccc2)c2ccccc21 | – | ? | – | · | 10µM | ·
COc1ccc(C)cc1NC(=O)C1CCN(S(=O)(=O)c2cccc3nonc23)CC1 | – | – | – | – | – | –
COc1ccc(S(=O)(=O)N2CCCc3ccccc32)cc1[N+](=O)[O-] | – | –[0.00184 µM] | – | · | – | ·
O=C(COc1ccccc1[N+](=O)[O-])Nc1cc(-c2nc3cc(Cl)ccc3o2)ccc1Cl | · | · | · | – | · | –
COC(=O)[C@]1(C)N[C@H](CN(C)C(=O)NC(C)C)[C@@H]2C(=O)N(Cc3ccccc3)C(=O)[C@@H]21 | · | · | – | – | · | –
COc1ccc(NC(=O)c2sc3ncn(CC(=O)N4CCN(c5ccccn5)CC4)c(=O)c3c2C)c(OC)c1 | – | – | – | · | – | ·
Cn1nc(C(=O)Nc2ccc(-n3cnnn3)cc2)c2ccccc2c1=O | · | · | – | – | · | –
O=C(Nc1ccnn1C1CCN(C(=O)Cc2cccc(Cl)c2)CC1)C1CC1 | – | – | – | – | 13.1µM | –
O=C(CSc1ccc(Cl)cc1)Nc1ccc(N2CCN(C(=O)c3ccco3)CC2)cc1 | – | 11.7µM | – | · | · | –
CC1CCN(C(=O)CCCOc2cc(=O)n(C)c3ccccc23)CC1 | – | – | ? | · | – | ·
Cc1ccc(C)c(N2CCN(C(=O)COc3cc(=O)n(C)c4ccccc34)CC2)c1 | – | ? | ? | · | – | ·
COc1ccccc1NC(=O)CSCc1nc2ccccc2[nH]1 | – | ? | – | – | 11.7µM | –
COc1cccc(CC(=O)OCC(=O)NC2CCCCCC2)c1 | – | – | – | – | – | –
O=C(CSc1ccc(-c2ccccn2)nn1)N1CCCCC1 | · | – | – | – | – | –
OC(CNCCc1ccc(C(F)(F)F)cc1)COc1ccc2ccccc2c1 (configuration not stated) | – | ? | ? | – | ? | ?
COc1ccc(-c2[nH]ncc2-c2ccc(Cl)cc2)c(O)c1 | – | 12µM | – | · | 4.1µM | ?
CCOC(=O)N1CCN(C(=O)c2oc3ccc(S(=O)(=O)N(CC)CC)cc3c2C)CC1 | – | 5.2µM | – | – | – | –
O=C(Nc1ccc(S(=O)(=O)N2CCCc3ccccc32)cc1)C1CCCO1 (configuration not stated) | – | ? | – | · | – | ·
SMILES | NS1 inh | Pf growth 48h | HCV inh | VACV mCherry inh | Pf growth 96h | Vaccinia Venus
CCN(CC)S(=O)(=O)c1ccc2oc(C(=O)NCc3ccccc3OC)c(C)c2c1 | · | · | · | – | · | –
COc1cc(C(=O)/C=C/c2cccnc2)ccc1O | – | – | – | 3.55µM | – | 8.91µM
COc1cc(CN(C)CC2CCCN(CCc3cccc(C(F)(F)F)c3)C2)ccc1O (configuration not stated) | – | 2.94µM | 12.6µM | – | ? | –
C=CCNC(=O)c1oc2ccc(S(=O)(=O)N(CC)CC)cc2c1C | – | ? | – | · | 10µM | ·
COc1ccccc1C(c1c(N)n(C)c(=O)n(C)c1=O)C(C)[N+](=O)[O-] (configuration not stated) | – | ? | – | – | – | –
O=C(N1CCOCC1)C1(c2ccc(Cl)cc2)CCCC1 | – | – | – | · | – | –
C/C(=N\NC(=O)c1nnn(-c2nonc2N)c1-c1cccs1)c1ccc(C)cc1 | – | – | – | – | – | –
